Among the data in PubChem BioAssay (NCATS) are Potency, outcome and activity change, negative = inhibition values, retold here.

The nature of assay [1]: Primary qHTS for small molecule stabilizers of the endoplasmic reticulum resident proteome: Secreted ER Calcium Modulated Protein (SERCaMP) assay (AID 1508630). Further: on the % scale 0 is the no-effect control and ±100 the full control effect. The procedure, abridged: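 GLuc-SERCaMP-expressing SH-SY5Y cells, pretreated 16 h with compound, are challenged with thapsigargin to empty ER calcium stores; after 4 h, coelenterazine is added directly to the medium and luminescence is imaged.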
(In general: Quantitative high-throughput screening tests each substance at several concentrations.)

Assay [2] in a line: A High-Content qHTS Against Drug Library for the Identification of Small Molecules that Inhibit DYT1 Early Onset Primary Dystonia-Associated Cell Pathology (AID 1645839; calls by dose curve; further: series mostly up to about 46 µM). The procedure, abridged: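 Readout: %pathology, the punctate EGFP-TorsinA distribution from imaging, as the primary channel and cell count as the toxicity counterscreen. HEK293 Flp-In cells expressing delE TorsinA were induced with tetracycline and treated with compound for 48 h.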

For assay [3], the target named is Cytochrome P450 3A4 (Homo sapiens) (UniProt P08684). Nature of the assay: Cytochrome P450 family 3 subfamily A member 4 (CYP3A4) small molecule antagonists: luciferase qHTS assay (AID 1645841; active means well fitted curve in the direction sought with a large enough effect in the repeat runs; an effect the other way counts as inactive or inconclusive; further: nearly all actives have a fitted effect of over 45% in size). The procedure, abridged: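 P450-Glo CYP3A4 enzyme with proluciferin substrate was preincubated with DMSO-dissolved compounds for 10 min at room temperature. NADPH regeneration solution started a 1 h reaction. Detection reagent stopped it, and luminescence was read after 20 min.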

The target in assay [4] is Cytochrome P450 2C9 (Homo sapiens) (UniProt P11712). Nature of the assay: Cytochrome P450 family 2 subfamily C member 9 (CYP2C9) small molecule antagonists: luciferase biochemical (cell-free) qHTS assay (AID 1645842; active means well fitted curve in the direction sought with a large enough effect in the repeat runs; an effect the other way counts as inactive or inconclusive; further: nearly all actives have a fitted effect of over 55% in size; further: potency means the concentration at half of the fitted maximal effect; on activity change, negative = inhibition: series mostly up to about 57 µM; on the % scale 0 is the no-effect control and ±100 the full control effect). The procedure, abridged:
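Luminescence, after 20 min with luciferin detection reagent, reflected CYP2C9 turnover during a 1 h NADPH-driven reaction at 37C. Enzyme-substrate mix contained 0.4% bovine serum albumin and was preincubated with compound 10 min at room temperature.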

Assay [5] is described as follows: Primary qHTS for inhibitors of nuclear receptor binding SET domain protein 2 (NSD2) in an isogenic RCH-ACV NSD2 p.E1099K mutant (9B) (AID 1645876). Further: nearly all actives have a fitted effect of over 70% in size. Further: potency means the concentration at half of the fitted maximal effect.
Assay [6] has as its target Rap guanine nucleotide exchange factor 3 (Homo sapiens) (UniProt O95398). In words: Confirmatory qHTS for antagonist of cAMP-regulated guanine nucleotide exchange factor 3 (EPAC1) (AID 1645880). Further: potency means the concentration at half of the fitted maximal effect; nearly all actives have a fitted effect of over 55% in size. The procedure, abridged:
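Nucleotide exchange uses 100 nM EPAC1, 250 nM RAP1B-BODIPY-GDP and 50 uM GDP, with compounds in a concentration-titration series. After 5 min at room temperature, fluorescence (480 nm ex/540 nm em) is read every 5 min for 30 min. Data are normalized to control ATA and DMSO.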

For assay [7] the target is unchanged. In words: Confirmatory qHTS for agonist of cAMP-regulated guanine nucleotide exchange factor 3 (EPAC1) (AID 1645881).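 Further: EPAC1 catalysed release of BODIPY-GDP from Rap1B seen as fluorescence loss; 100% = effect of cAMP agonist control; nearly all actives have a fitted effect of over 75% in size.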
Assay [8] deals with Rap guanine nucleotide exchange factor 4 (Homo sapiens) (UniProt Q8WZA2). In words: Confirmatory qHTS for agonist of cAMP-regulated guanine nucleotide exchange factor 4 (EPAC2) (AID 1645884).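 Further: nucleotide exchange releases bodipy-GDP from Rap1 and this lowers its fluorescence; on the % scale 0 is the no-effect control and ±100 the full control effect; nearly all actives have a fitted effect of over 65% in size.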
Assay [9] has the same target. Nature of the assay: Confirmatory qHTS for antagonist of cAMP-regulated guanine nucleotide exchange factor 4 (EPAC2) (AID 1645885). Further: on the % scale 0 is the no-effect control and ±100 the full control effect; nearly all actives have a fitted effect of over 25% in size.
Assay [10] addresses Rap guanine nucleotide exchange factor 3 (Homo sapiens) (UniProt O95398). Nature of the assay: Counterscreen qHTS for antagonist of cAMP-regulated guanine nucleotide exchange factor 3 (EPAC1) (AID 1645888).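 Further: fluorescence loss as bound BODIPY-GDP is released from Rap1B; % of control where 0% means no effect.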 The procedure, abridged:
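Measured: fluorescence of BODIPY-GDP bound to Rap1B, which falls as exchange proceeds. Conditions include 50 uM competing GDP, 5 and 30 min reads, and a later cAMP challenge for antagonist detection.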

Assay [11] concerns the target Cytochrome P450 2D6 (Homo sapiens) (UniProt P10635). Nature of the assay: Cytochrome P450 family 2 subfamily D member 6 (CYP2D6) small molecule antagonists: luciferase biochemical (cell-free) qHTS assay (AID 1645840; active means well fitted curve in the direction sought with a large enough effect in the repeat runs; an effect the other way counts as inactive or inconclusive; further: nearly all actives have a fitted effect of over 55% in size; further: potency means the concentration at half of the fitted maximal effect; on activity change, negative = inhibition: series mostly up to about 57 µM; on the % scale 0 is the no-effect control and ±100 the full control effect). The essentials: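 P450-Glo luminescent screen: recombinant CYP2D6 enzyme–proluciferin substrate mix preincubated with compound 10 min at room temperature, then NADPH regeneration added for 1 h at room temperature. Detection reagent added for 20 min; luciferin light read as relative luminescence units.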

A short description of assay [12]: Primary qHTS for inhibitors of nuclear receptor binding SET domain protein 2 (NSD2) in an RCH-ACV wild type WT cells (2C) (AID 1645877). Further: nearly all actives have a fitted effect of over 70% in size. Further: potency means the concentration at half of the fitted maximal effect.

“And” between values parts separate entries of the source, which are not always exact repeats. Identical values can stand only once. Results filed as inconclusive are left out. A number with no mark means an inactive call. The source made the active and inactive calls. Unless noted, the call rests on the fitted dose curve; in most records, active means well fitted curve in the direction sought with a large enough effect; inconclusive means small, poorly fitted or top-dose-only effect, or another doubt; inactive means no such curve, though single readings can be large; an effect the other way counts as inactive or inconclusive.

Cytochrome P450 2C9 (Homo sapiens), sequence (P11712 whole entry, looked up): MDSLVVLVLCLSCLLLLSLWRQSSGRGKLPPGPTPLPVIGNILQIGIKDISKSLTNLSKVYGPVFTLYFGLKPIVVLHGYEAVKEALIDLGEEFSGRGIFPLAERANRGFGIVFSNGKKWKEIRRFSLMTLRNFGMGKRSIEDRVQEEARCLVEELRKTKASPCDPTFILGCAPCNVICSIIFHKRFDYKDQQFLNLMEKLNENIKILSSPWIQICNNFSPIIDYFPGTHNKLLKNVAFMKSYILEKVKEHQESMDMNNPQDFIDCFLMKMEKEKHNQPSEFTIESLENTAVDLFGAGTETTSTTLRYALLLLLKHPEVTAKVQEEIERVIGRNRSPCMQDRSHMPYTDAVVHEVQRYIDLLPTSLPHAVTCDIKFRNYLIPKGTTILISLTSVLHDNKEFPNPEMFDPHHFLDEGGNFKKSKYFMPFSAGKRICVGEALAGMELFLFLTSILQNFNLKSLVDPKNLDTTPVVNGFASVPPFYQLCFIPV
Cytochrome P450 2D6 (Homo sapiens), sequence (P10635 whole entry, looked up): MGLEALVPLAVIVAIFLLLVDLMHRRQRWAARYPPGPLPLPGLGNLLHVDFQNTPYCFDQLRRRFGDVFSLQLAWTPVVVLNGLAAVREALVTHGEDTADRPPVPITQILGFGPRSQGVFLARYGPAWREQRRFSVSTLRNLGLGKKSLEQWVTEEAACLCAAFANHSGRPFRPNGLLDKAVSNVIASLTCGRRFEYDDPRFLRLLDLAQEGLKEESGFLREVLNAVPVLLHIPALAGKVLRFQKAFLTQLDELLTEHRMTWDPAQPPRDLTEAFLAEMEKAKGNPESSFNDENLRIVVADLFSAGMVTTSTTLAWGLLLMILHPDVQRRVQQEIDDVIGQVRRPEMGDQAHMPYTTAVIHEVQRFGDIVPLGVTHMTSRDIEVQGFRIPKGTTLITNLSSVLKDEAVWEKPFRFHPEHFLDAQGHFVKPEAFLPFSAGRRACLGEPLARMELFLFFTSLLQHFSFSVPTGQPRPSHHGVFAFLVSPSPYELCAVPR
Rap guanine nucleotide exchange factor 3 (Homo sapiens), sequence (O95398 whole entry, looked up): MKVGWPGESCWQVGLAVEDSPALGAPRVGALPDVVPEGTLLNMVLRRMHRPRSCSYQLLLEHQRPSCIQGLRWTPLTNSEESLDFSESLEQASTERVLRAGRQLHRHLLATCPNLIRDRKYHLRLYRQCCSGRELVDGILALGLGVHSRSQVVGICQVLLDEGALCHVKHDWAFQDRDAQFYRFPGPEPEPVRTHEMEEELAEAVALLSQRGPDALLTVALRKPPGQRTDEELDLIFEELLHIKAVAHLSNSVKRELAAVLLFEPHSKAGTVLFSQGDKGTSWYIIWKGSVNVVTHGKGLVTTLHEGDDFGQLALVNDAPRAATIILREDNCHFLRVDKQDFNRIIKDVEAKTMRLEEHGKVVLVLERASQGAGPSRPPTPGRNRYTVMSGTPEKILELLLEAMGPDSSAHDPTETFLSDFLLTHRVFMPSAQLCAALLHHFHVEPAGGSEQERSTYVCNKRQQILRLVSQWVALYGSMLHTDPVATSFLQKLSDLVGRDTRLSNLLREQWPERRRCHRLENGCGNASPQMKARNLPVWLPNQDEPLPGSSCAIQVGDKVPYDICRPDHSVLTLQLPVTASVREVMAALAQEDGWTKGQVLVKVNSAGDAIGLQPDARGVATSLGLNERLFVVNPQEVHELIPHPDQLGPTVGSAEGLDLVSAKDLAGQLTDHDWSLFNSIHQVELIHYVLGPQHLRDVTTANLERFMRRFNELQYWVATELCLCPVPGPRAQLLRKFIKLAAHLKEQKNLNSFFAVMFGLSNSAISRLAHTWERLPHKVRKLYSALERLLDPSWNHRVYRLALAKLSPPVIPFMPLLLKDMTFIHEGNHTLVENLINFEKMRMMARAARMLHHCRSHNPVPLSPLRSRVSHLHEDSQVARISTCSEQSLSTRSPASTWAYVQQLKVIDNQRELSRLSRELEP
Cytochrome P450 3A4 (Homo sapiens), sequence (P08684 whole entry, looked up): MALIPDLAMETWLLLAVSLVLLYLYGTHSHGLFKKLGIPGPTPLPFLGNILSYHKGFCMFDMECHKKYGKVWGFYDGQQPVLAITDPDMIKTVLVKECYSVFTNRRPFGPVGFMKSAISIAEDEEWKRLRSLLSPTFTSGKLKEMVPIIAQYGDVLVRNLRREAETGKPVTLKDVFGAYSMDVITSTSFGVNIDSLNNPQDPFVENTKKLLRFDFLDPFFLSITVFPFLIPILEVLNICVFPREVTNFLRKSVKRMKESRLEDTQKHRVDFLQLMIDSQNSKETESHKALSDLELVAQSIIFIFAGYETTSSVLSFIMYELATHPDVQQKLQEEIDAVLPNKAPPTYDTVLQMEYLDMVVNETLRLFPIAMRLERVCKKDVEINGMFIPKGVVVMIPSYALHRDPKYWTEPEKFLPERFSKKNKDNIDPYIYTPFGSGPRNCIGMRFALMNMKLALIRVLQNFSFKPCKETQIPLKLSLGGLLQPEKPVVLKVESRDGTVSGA
Rap guanine nucleotide exchange factor 4 (Homo sapiens), sequence (Q8WZA2 whole entry, looked up): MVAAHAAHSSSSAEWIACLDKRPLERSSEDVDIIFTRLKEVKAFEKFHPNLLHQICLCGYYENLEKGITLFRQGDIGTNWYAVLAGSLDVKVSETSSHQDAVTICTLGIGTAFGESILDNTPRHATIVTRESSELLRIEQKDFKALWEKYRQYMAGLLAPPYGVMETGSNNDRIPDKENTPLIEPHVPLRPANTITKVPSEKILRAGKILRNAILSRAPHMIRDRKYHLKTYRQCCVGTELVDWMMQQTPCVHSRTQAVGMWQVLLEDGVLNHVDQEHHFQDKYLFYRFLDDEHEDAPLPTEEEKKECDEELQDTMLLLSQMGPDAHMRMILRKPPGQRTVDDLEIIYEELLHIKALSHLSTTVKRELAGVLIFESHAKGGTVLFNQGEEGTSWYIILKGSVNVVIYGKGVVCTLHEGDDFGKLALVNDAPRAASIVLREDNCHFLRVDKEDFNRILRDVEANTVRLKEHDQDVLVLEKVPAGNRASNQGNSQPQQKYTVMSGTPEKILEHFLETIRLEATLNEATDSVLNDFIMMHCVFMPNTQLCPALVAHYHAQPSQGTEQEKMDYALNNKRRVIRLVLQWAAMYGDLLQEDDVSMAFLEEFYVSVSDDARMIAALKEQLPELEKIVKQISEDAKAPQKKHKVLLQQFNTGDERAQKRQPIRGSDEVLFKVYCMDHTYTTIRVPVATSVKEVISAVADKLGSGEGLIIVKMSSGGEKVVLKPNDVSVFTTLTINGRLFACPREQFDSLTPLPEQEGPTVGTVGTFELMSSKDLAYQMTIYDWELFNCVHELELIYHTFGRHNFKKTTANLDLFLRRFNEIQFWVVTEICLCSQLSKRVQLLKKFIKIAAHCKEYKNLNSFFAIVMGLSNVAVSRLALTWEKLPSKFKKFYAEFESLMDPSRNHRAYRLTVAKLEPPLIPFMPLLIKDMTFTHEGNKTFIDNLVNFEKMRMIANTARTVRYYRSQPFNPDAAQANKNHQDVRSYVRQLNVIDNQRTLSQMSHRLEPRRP

With `C=C1c2cccc(O)c2C(O)=C2C(=O)[C@]3(O)C(O)=C(C(N)=O)C(=O)[C@@H](N(C)C)[C@@H]3[C@@H](O)[C@H]12`, the Potency result in assay [1], in assay [2], in [3], in [4], in assay [5] and in assay [9] was “inactive” throughout. Further, the Potency in assay [6] was 47.8 µM (active). Besides, the outcome in assay [7], in assay [8] and in assay [10] was inactive.
For the compound `CN(C)CCN1C(=O)c2ccccc2N(C)c2ccccc21`, the Potency result in assay [1], in assay [2], in assay [4] and in assay [5] was “inactive” in each case.
Turning to `CN(Cc1ccc(C(C)(C)C)cc1)Cc1cccc2ccccc12`, the Potency entry in assay [1], in assay [2], in [5] and in assay [12] was “inactive” each time. Besides, in assay [11], the Potency was 0.123 µM (active).
Consider `CC(CNC1CCCCC1)OC(=O)c1ccccc1` (stereo not drawn), for which the Potency result in assay [1], in assay [2], in [5] and in [12] was “inactive” throughout.
Take `CC(=O)O[C@]1(C(C)=O)CC[C@H]2[C@@H]3C=C(Cl)C4=CC(=O)CC[C@]4(C)[C@H]3CC[C@@]21C`: the Potency result in assay [1] and in [11] was “inactive” each time. The Potency in [4] was 8.71 µM (active).
In the case of `CCCCCCCCCCCCCCC[C@H](O)[C@@H](N)CO`, the activity change, negative = inhibition in assay [1] was -27.1% [at 3.88 µM]. In addition, the Potency is 9.77 µM (active) in assay [11] and 4.73 µM (active) in assay [5]. Moreover, in [4], the Potency entry is “inactive”.
`CNCCCCOc1ccccc1Cc1ccccc1`: the Potency result in assay [1] and in assay [4] was “inactive” each time. The Potency in assay [11] is 0.692 µM (active).
Regarding `O=c1[nH]c(=O)n([C@H]2C[C@H](O)[C@@H](CO)O2)cc1F`, the Potency entry in assay [1], in assay [11] and in assay [4] was “inactive” each time. In addition, the Potency in assay [5] is 13.3 nM (active) and 29.5 nM (active).
As for `COc1ccc2c(c1)c1c3n2CCN(C)C3=NCC1`, the Potency result in [1], in assay [2], in [4], in [5] and in assay [12] was “inactive” in each case.
Regarding `CCN(CC)CCOc1ccccc1C(=O)CCc1ccccc1`, the Potency result in assay [1], in assay [4] and in assay [5] was “inactive” in each case. Moreover, in assay [11], the Potency is 0.11 µM (active).
Turning to `Cc1ccccc1OCC(O)CO` (stereo not drawn), the Potency result in assay [1], in assay [2], in [5] and in assay [12] was “inactive” each time.
As for `Cc1cn([C@H]2C[C@H](F)[C@@H](CO)O2)c(=O)[nH]c1=O`, the Potency entry in assay [1], in assay [11], in assay [3], in [4] and in [5] was “inactive” throughout.
As to `CCCCC(CC)CN1CN(CC(CC)CCCC)CC(C)(N)C1` (stereo not drawn), the Potency entry in assay [1] and in assay [4] was “inactive” each time. The Potency in [11] is 0.219 µM (active).
Turning to `C[C@@H](O)[C@H]1C(=O)N2C(C(=O)O)=C(S[C@@H]3CN[C@H](CNS(N)(=O)=O)C3)[C@H](C)[C@H]12`, the Potency entry in [1], in [11] and in assay [5] was “inactive” in each case. Also, the Potency in assay [4] was 11 µM (active).
`O=C(NCCc1c[nH]c2ccccc12)c1cccnc1`: the Potency entry in assay [1], in [2] and in assay [5] was “inactive” in each case.
On to `O=C(O)CCNC(=O)c1ccccc1`, for which the Potency result in assay [1], in [11], in [4] and in assay [5] was “inactive” each time.
Consider `CCO[C@@H]1O[C@H](C(COCc2ccccc2)OCc2ccccc2)[C@H](OCc2ccccc2)[C@H]1O` (stereo partly drawn), for which the Potency entry in [1] was “inactive”. Besides, the Potency was 11 µM (active) in [11], 3.09 µM (active) in [4] and 23.7 µM (active) in assay [5].
In the case of `COc1cc([C@H]2Oc3cc([C@H]4Oc5cc(O)cc(O)c5C(=O)[C@@H]4O)ccc3O[C@@H]2CO)ccc1O`, the Potency entry in [1], in assay [11] and in assay [5] was “inactive” each time. In addition, the Potency in [4] is 8.71 µM (active).
Regarding `O=C(O)C(Cc1cc(I)c(O)c(I)c1)c1ccccc1` (stereo not drawn), the Potency result in [1], in [11] and in [5] was “inactive” in each case. Besides, the Potency in [4] is 15.1 µM (active) and 11 µM (active).
Take `CCN(CC)CCNC(=O)c1cc(Br)c(N)cc1OC`: the Potency result in assay [1], in [4] and in assay [5] was “inactive” each time. Moreover, the Potency in [11] was 6.92 µM (active).
`C#C[C@]1(O)CC[C@H]2[C@@H]3[C@H](C)CC4=C(CCC(=O)C4)[C@H]3CC[C@@]21C`: the Potency result in assay [1] and in assay [2] was “inactive” each time. The results for the Potency in assay [5] and in assay [12] were 23.7 µM (active) and 21.1 µM (active), respectively.
Turning to `C#C[C@]1(OC(C)=O)CC[C@H]2[C@@H]3CCC4=C/C(=N/O)CC[C@@H]4[C@H]3CC[C@@]21CC`, the Potency entry in [1] is “inactive”. The Potency in [11] is 2.68 µM (active); in assay [4] it was 952 nM (active) and 7.76 µM (active).
`Cc1cc(CC(=O)O)c(C)n1-c1ccc(Cl)cc1`: the Potency result in assay [1] and in [11] was “inactive” in each case.
Consider `O=C(CN1CCN(Cc2ccc3c(c2)OCO3)CC1)N1c2ccccc2Sc2ccccc21`, for which the Potency entry in assay [1] and in assay [5] was “inactive” each time. In addition, the Potency is 0.195 µM (active) in assay [11] and 7.76 µM (active) in assay [4].
As for `COc1ccc(-c2cc(C(F)F)nn2-c2ccc(S(N)(=O)=O)cc2)cc1F`, in assay [1], the Potency entry was “inactive”. The results for the Potency in assay [11] and in [4] were 5.49 µM (active) and 6.17 µM (active), respectively.
`C[C@H]1O[C@@H](O[C@H]2CC[C@@]3(C)[C@H](CC[C@@H]4[C@@H]3C[C@@H](O)[C@]3(C)[C@@H](C5=CC(=O)OC5)CC[C@]43O)C2)C[C@H](O)[C@@H]1O[C@H]1C[C@H](O)[C@H](O[C@H]2C[C@H](O)[C@H](O[C@@H]3O[C@H](CO)[C@@H](O)[C@H](O)[C@H]3O)[C@@H](C)O2)[C@@H](C)O1`: the Potency entry in [1], in assay [11] and in [4] was “inactive” each time. Moreover, in assay [5], the Potency is 0.0668 µM (active).
With `CC(C)Cc1ccc(CC(=O)O)cc1`, the Potency entry in assay [1], in [11] and in assay [4] was “inactive” throughout.
